Assay outcomes from PubChem BioAssay.
TDP1 cell noCPT: qHTS for Inhibitors of human tyrosyl-DNA phosphodiesterase 1 (TDP1): qHTS in cells in absence of CPT. DT40 Tdp1-/- hTDP1 cells, no CPT, ATP luminescence, 48 h. Potency, µM (top dose mostly 46.2 µM), for inactives: top-dose activity change, negative = growth inhibition, most hits filed as inhibitors. 15% of 420,000 active. AID 686978, 2013; also: % is scaled to controls: 0 for no effect and ±100 for the full control effect; nearly all actives have a fitted effect of over 55% in size
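Cells were dispensed at 400 per well, compounds added by pin tool, plates incubated ≥48 hr at 37 °C, then CellTiter-Glo added for 30 min at room temperature before luminescence reading. Line: DT40 Tdp1-/- complemented with hTDP1; camptothecin omitted.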
TDP1 cell CPT: growth inhibition of DT40 Tdp1-/-;hTDP1 cells with camptothecin (screen for TDP1 inhibitors). chicken DT40 Tdp1-/-;hTDP1 cells + 20 nM CPT, ATP luminescence, 48 h. Potency, µM (series often up to 46.2 µM), without a hit: at the highest dose activity change, negative = growth inhibition, most hits filed as inhibitors. 12% of 420,000 active. AID 686979; also: % is scaled to controls: 0 for no effect and ±100 for the full control effect; nearly all actives have a fitted effect of over 55% in size
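Cell growth measured by CellTiter-Glo luminescence after a minimum 48 h, 37 C compound exposure with 20 nM CPT in Tdp1-knockout DT40 cells stably expressing hTDP1, seeded 400/well; qHTS titration format.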
TDP1 block: TDP1 (human) enzyme inhibition | Q9NUW8 | recombinant TDP1, AlphaScreen DNA substrate cleavage | Potency, µM (titrated, usually from 130 µM), inactives show at the highest dose activity change, negative = inhibition, actives largely listed as inhibitors | 0.28% of 350,000 active; also: % is scaled to controls: 0 for no effect and ±100 for the full control effect; nearly all actives have a fitted effect of over 40% in size
Target sequence (Q9NUW8 whole entry, looked up): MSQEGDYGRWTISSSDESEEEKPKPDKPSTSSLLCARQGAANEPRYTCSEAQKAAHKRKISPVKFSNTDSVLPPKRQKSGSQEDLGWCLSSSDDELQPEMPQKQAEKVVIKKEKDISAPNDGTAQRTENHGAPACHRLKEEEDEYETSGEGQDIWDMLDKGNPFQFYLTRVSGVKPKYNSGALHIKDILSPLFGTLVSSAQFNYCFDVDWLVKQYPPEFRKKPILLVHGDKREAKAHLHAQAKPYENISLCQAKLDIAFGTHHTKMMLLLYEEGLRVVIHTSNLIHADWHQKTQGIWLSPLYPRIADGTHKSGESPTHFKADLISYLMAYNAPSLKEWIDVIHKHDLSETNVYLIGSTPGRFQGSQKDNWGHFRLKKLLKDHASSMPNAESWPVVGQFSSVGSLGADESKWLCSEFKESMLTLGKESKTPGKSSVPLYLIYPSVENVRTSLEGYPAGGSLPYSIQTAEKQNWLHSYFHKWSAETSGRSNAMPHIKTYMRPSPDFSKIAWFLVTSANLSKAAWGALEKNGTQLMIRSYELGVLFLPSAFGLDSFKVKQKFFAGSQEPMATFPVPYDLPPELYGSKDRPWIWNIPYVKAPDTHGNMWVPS
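Enzyme-compound mixtures sat 15 min at room temperature, followed by a 5 min reaction with 15 nM final substrate and 10 min with AlphaScreen beads. Recombinant human Tdp1 was used at 1 nM final.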
ClpP mod: qHTS Assay for Activators of ClpP | ATP-dependent Clp protease proteolytic subunit (Bacillus subtilis (strain 168)), P80244 | purified B. subtilis ClpP, FRET peptide cleavage, 20 min | Potency, µM (series often up to 57.5 µM), without a hit: at the top dose activity change, negative = active | 1.9% of 340,000 active; active = well fitted falling curve with a large enough effect; inconclusive = small, poorly fitted or top-dose-only effect; inactive = no such curve, though single readings can be large or run the other way; also: the source files actives as falling curves though it sought activators and does not explain the sign; nearly all actives have a fitted effect of over 65% in size
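Buffer: 100 mM Tris/HCl pH8, 100 mM KCl, 0.05% low protease BSA, 2.5% glycerol, 0.01% Tween-20. ClpP 10 microg/mL final; 20 min RT; delta FRET normalized to ADEP and DMSO controls.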
* marks the source's active call; other numbers are inactive results; ? = inconclusive; . = no result given; ! = not active in a repeat; [ ] = dose if it differs, or a comment. Sampled rows, rich in hits. Any-hit rate of the full collection: about 17%. Unless noted, calls follow the shape of the dose curve; as a rule, active = well fitted curve in the direction sought with a large enough effect; inconclusive = small, poorly fitted or top-dose-only effect, or another doubt; inactive = no such curve, though single readings can be large; an effect the other way counts as inactive or inconclusive. Potency is read from the fitted curve at half-maximal effect.

SMILES	TDP1 cell noCPT	TDP1 cell CPT	TDP1 block	ClpP mod
CC(=O)Nc1cccc(OCC(O)Cn2c(C)nc3ccccc32)c1 (stereo not given)	16µM*	?	3%	-2%
CC[C@H](C)[C@H](NC(=O)[C@H](CCCNC(=N)N)NC(=O)[C@@H]1CCCN1C(=O)[C@H](Cc1ccccc1)NC(=O)[C@H](Cc1cnc[nH]1)NC(=O)[C@H](CCCNC(=N)N)NC(=O)[C@@H](NC(=O)[C@H](C)NC(=O)[C@H](CCC(=O)O)NC(=O)[C@H](CC(N)=O)NC(=O)[C@@H](N)CCCCN)C(C)C)C(=O)N[C@@H](Cc1c[nH]c2ccccc12)C(=O)N[C@@H](CC(C)C)C(=O)O	.	.	8%	.
Cc1ccc(C(=O)Oc2ccccc2N2C(=O)C3CCC(C)CC3C2=O)cc1 (stereo not given)	0%	5%	2%	2%
CC(C)c1ccc(S(=O)(=O)N2CCN(C(=O)C3CCCCC3)CC2)cc1	-21%	?	0%	1%
COc1cc(OC)c(OC)cc1CNc1cc(C)ccc1OC	?	?	12%	-1%
COc1ccc(C(=O)C2CCCN(S(=O)(=O)c3ccc(C(C)=O)cc3)C2)c(C)c1 (stereo not given)	12µM*	16µM*	3%	1%
CCOc1ccc(CNC(=O)c2cccc(NC(=O)N3CCSc4ncccc43)c2)cc1OC	16µM*	16µM*	0%	-30%
CCOc1ccc(-n2cc(C(=O)Nc3ccccc3OCC)c3cc(OC)c(OC)cc3c2=O)cc1	?	?	9%	-3%
O=C(CCN1CCOCC1)NNC(=S)NC(=O)c1ccc(Br)cc1	13µM*	15µM*	4%	.
O=C1c2cccc3cccc(c23)C(=O)N1CCN1CCN(CC(O)COc2ccc3ccccc3c2)CC1 (stereo not given)	10µM*	18µM*	5%	-6%
CCn1c(C)nc2cc(C(=O)N/N=C/c3ccccc3C)ccc21	-23%	11%	0%	.
CCC(CC)C(=O)Nc1cc(-c2cccc(C)c2)nn1-c1ccccc1	16µM*	23µM*	5%	-1%
COc1cc(C2C(C(=O)c3ccc(C)o3)=C(O)C(=O)N2c2cc(C)on2)ccc1OCc1ccccc1 (stereo not given)	29µM*	?	7%	-3%
CC(C)Oc1ccc(CNC(=O)c2cc3ccccn3n2)cc1	-25%	-29%	-3%	?
COc1ccc(O)c(C(=O)c2cnc3c(c2)CN(C)C(=O)N3)c1	18µM*	18µM*	-3%	-13%
Cc1cccc(-c2nc(NCCCN3CCOCC3)c3ccccc3n2)c1	?	18µM*	-7%	1%
CC(=O)N(Cc1ccc2c(c1)OCO2)Cc1cc2ccc(C)cc2nc1-c1cccc(C)c1	0.46µM*	?	.	.
CCOc1ccc(CNS(=O)(=O)c2ccc3c(c2)CCCN3C(C)=O)cc1OC	18µM*	?	-2%	-1%
CCC(C(=O)NCc1ccccc1)n1nc(C)c2sc3ccccc3c2c1=O (stereo not given)	?	?	9%	-6%
c1ccc(CN2CCC3CC2c2c3cccc2N2CCOCC2)cc1 (stereo not given)	15µM*	?	.	0%
COCc1c(C(=O)N/N=C(/C)c2ccc(OCc3ccccc3)cc2)nnn1-c1nonc1N	33%	-12%	-7%	-9%
CCn1c(C(=O)Nc2ccccc2C(=O)OC)cc2sc(Cl)cc21	-16%	0%	1%	?
Cc1ccc(-c2csc(NC(=O)C3CC(=O)N(c4ccc5c(c4)OCCO5)C3)n2)o1 (stereo not given)	?	?	5%	0%
CN(c1ccccc1)S(=O)(=O)c1cccc(NC(=O)CCNC(=O)c2ccc(Cl)cc2)c1	?	23µM*	-14%[56.1 µM]	1%
CCCCNc1nc2c(S(=O)(=O)c3ccc(C)c(C)c3)nnn2c2ccsc12	-12%	-29%	5%	28µM*
SMILES	TDP1 cell noCPT	TDP1 cell CPT	TDP1 block	ClpP mod
Cc1ccc(CNC(=O)c2ccc(N3CCC4(CC3)CC(c3cccc(Br)c3)=NO4)c(N)c2)cc1	5.8µM*	6.5µM*	2%	-21%
C/C(=N\NC(=O)c1cc(O)cc(O)c1)c1ccc(NC(=O)Cc2ccccc2)cc1	-2%	-1%	1.8µM*	-4%
O=C(NCc1ccccc1)c1onc(CSc2ccc(F)cc2)c1C(=O)NCc1ccccc1	?	18µM*	.	-2%
Cc1ccccc1NC(=O)CSc1nccn1C	.	.	-2%	0%
O=c1cnn(-c2ccccc2)c(-c2ccccc2)c1	18µM*	?	0%	-2%
CCOc1cc(/C=N/Nc2nn3cnnc3c3ccccc23)ccc1O	?	?	1%	-3%
CC1=C(C(=O)N(C)C)CC(CC(=O)NCCCCc2ccccc2)C(=O)N1Cc1ccc(C(C)(C)C)cc1 (stereo not given)	13µM*	16µM*	.	5%
Cc1cc(=O)nc2c3ccccc3n(CC(=O)NCCCN3CCCC3=O)n12	26%	9%	0%	3%
O=C(CCCN1C(=O)/C(=C/c2ccccc2)SC1=S)Nc1cccc(O)c1	23µM*	18µM*	2%	0%
Clc1cccc(-c2noc3ncnc(Nc4ccc5c(c4)OCO5)c23)c1	?	-28%	.	-1%
O=C(COC(=O)c1ccc2[nH]c3c(c2c1)CCCC3)NC1CCS(=O)(=O)C1 (stereo not given)	?	?	2%	.
COC(=O)[C@@H]1CC[C@H](C)[C@@H](c2ccc(C)cc2)N1C(=O)c1ccc(/C=N\O[C@@H](C)CN2CCCc3nc(C)c(C)cc32)cc1	.	.	12%[21 µM]	.
COCCn1c(=O)cnc2cnc(OC)nc21	0%	-10%	.	.
COc1cc(C2c3c(-c4cc(Cl)c(C)cc4O)n[nH]c3C(=O)N2Cc2cccnc2)ccc1O (stereo not given)	?	-6%	3%	0%
COc1ccc(CCNC(=O)C2CCCN(Cc3nc(-c4ccccc4C)oc3C)C2)cc1OC (stereo not given)	23µM*	23µM*	-3%	1%
O=C1NC[C@H](CCCCN2C[C@H](Cc3ccccc3)N(CCc3ccccc3)C(=O)C2=O)N(CCc2ccc(O)cc2)C1=O	-11%	1%	.	2%
Cc1csc2nc(COC(=O)c3ccc(F)cc3)cc(=O)n12	16µM*	?	5%	1%
CCOC(=O)c1[nH]c2ccc(OC)cc2c1NC(=O)CCN1CCCC(C)C1 (stereo not given)	0%	-23%	0%	32µM*
COCC(=O)N1CCC2(CCCN(c3ccncc3)C2)CC1	3%	-4%	.	.
CCOc1ccccc1NC(=O)c1c(NC(=O)c2cccc(C)c2)sc2c1CCC2	-26%	?	1%[12.3 µM]	0%
Cc1ccc2nc3c(c(Nc4ccccc4)c2c1)CCC3	?	?	1%	.
c1cncc(N=c2scc(-c3cccc4ccccc34)n2CCCn2ccnc2)c1	?	?	10%	1%
CCc1nnc(NC(=O)c2sc3nc4c(cc3c2N)CCCCC4)s1	?	?	0%	?
Cc1cc(C=O)c(C)n1-c1ccc(N2CCCC2)c([N+](=O)[O-])c1	26µM*	?	6%	2%
Cn1cnnc1SCc1ccc(C(=O)N=Nc2c(O)n(Cc3ccc(Cl)cc3)c3ccccc23)cc1	10µM*	21µM*	9%	0%
